Experimental data as given in PubChem BioAssay (NCI).
About 83,000 compounds went through this panel and 20% of them were active in at least one assay; those are over-represented in the sample as a whole.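 Cell lines were cultured in 96-well plates, exposed to a single compound concentration, and assessed for percent growth 48 hours later.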 Calls of active or inactive are those of the source. Rule for the calls: active = growth percent below 10; inactive = the rest.

Tests used:
Assay in all cases: NCI-60 one-dose screen, 48 h (100 = growth as untreated, 0 = no growth, -100 = all killed)
Conditions in all cases: 10 µM unless noted
HCT-15 colon = system: HCT-15 colon
HT29 colon = system: HT29 colon
SNB-75 CNS = system: SNB-75 CNS
SNB-19 CNS = system: SNB-19 CNS
PC-3 prostate = system: PC-3 prostate
SK-MEL-5 melanoma = system: SK-MEL-5 melanoma
UACC-62 melanoma = system: UACC-62 melanoma
LOX IMVI melanoma = system: LOX IMVI melanoma
SK-MEL-28 melanoma = system: SK-MEL-28 melanoma
SK-MEL-2 melanoma = system: SK-MEL-2 melanoma
EKVX NSCLC = system: EKVX NSCLC
SN12C renal = system: SN12C renal
UO-31 renal = system: UO-31 renal
TK-10 renal = system: TK-10 renal
ACHN renal = system: ACHN renal
CAKI-1 renal = system: CAKI-1 renal
A498 renal = system: A498 renal
CCRF-CEM leukemia = system: CCRF-CEM leukemia
MOLT-4 leukemia = system: MOLT-4 leukemia
U251 CNS = system: U251 CNS

Measured: growth

CN(C)CCCn1c(=O)c2cc([N+](=O)[O-])ccc2c2cnc3[nH]ccc3c21
inactive: HCT-15 colon 48% | HT29 colon 16.2% | SNB-75 CNS 49.5% | SNB-19 CNS 53.5% | PC-3 prostate 48.4% | SK-MEL-5 melanoma 69.4% | UACC-62 melanoma 74.6% | LOX IMVI melanoma 38.5% | SK-MEL-28 melanoma 104% | SK-MEL-2 melanoma 53.7% | EKVX NSCLC 62.2% | SN12C renal 47% | UO-31 renal 33.1% | TK-10 renal 50.5% | ACHN renal 27.9% | CAKI-1 renal 79.5% | A498 renal 39.5%
active: CCRF-CEM leukemia -26.4% | MOLT-4 leukemia 8.62%

COc1cc(OC)c(C(=O)/C=C/c2cccc(OC(C)=O)c2)cc1CC=C(C)C
inactive: HCT-15 colon 55% | HT29 colon 84.2% | SNB-75 CNS 77.5% | SNB-19 CNS 101% | U251 CNS 44.6% | PC-3 prostate 36% | SK-MEL-5 melanoma 64.2% | UACC-62 melanoma 47.3% | LOX IMVI melanoma 48.3% | SK-MEL-28 melanoma 67.8% | EKVX NSCLC 107% | SN12C renal 62.1% | TK-10 renal 162% | ACHN renal 74.9% | CAKI-1 renal 241% | MOLT-4 leukemia 32%
active: CCRF-CEM leukemia 9.5%

CC(CN1CCN(CC(C)Nc2ccnc3cc(Cl)ccc23)CC1)Nc1ccnc2cc(Cl)ccc12 (centres undefined)
inactive: SNB-19 CNS 31.6% | PC-3 prostate 26.2% | EKVX NSCLC 67.3% | SN12C renal 57.7% | ACHN renal 19.1% | CAKI-1 renal 11.2% | A498 renal 84.7%
active: HCT-15 colon -1.75% | HT29 colon -19.7% | SNB-75 CNS -26.8% | SK-MEL-5 melanoma -97.6% | UACC-62 melanoma -62.7% | LOX IMVI melanoma -86.1% | SK-MEL-28 melanoma -91.4% | SK-MEL-2 melanoma -37.9% | UO-31 renal -49.5% | TK-10 renal -48% | CCRF-CEM leukemia 5.14% | MOLT-4 leukemia 4.88%

Fc1cc(-c2cnc3nonc3n2)c(Cl)cc1Cl
inactive: HCT-15 colon 51% | HT29 colon 87.9% | SNB-75 CNS 99.9% | SNB-19 CNS 90.4% | U251 CNS 109% | PC-3 prostate 85.3% | SK-MEL-5 melanoma 98.3% | UACC-62 melanoma 82.3% | LOX IMVI melanoma 101% | SK-MEL-28 melanoma 91.8% | EKVX NSCLC 102% | SN12C renal 91.8% | TK-10 renal 72.4% | ACHN renal 18.1% | CAKI-1 renal 85% | A498 renal 95.7% | MOLT-4 leukemia 20.2%
active: UO-31 renal -28.3% | CCRF-CEM leukemia -12.7%

COc1cccc(C2C(C#N)=C(N)Oc3cc4c(cc32)OCO4)c1 (centres undefined)
inactive: HCT-15 colon 16.4% | SNB-19 CNS 39.2% | PC-3 prostate 27.4% | UACC-62 melanoma 33.6% | LOX IMVI melanoma 23.1% | SK-MEL-28 melanoma 43% | SK-MEL-2 melanoma 64.7% | EKVX NSCLC 47.9% | SN12C renal 23.8% | UO-31 renal 39.3% | TK-10 renal 80% | ACHN renal 29.3% | CAKI-1 renal 52.4% | CCRF-CEM leukemia 17.4% | MOLT-4 leukemia 19.4%
active: HT29 colon 8.91% | SNB-75 CNS 8.73% | SK-MEL-5 melanoma 4.73% | A498 renal 1.43%

COc1ccc(C2=NNC(c3ccc(Oc4nc5c(c(=O)n(C)c(=O)n5C)n4C)c(OC)c3)C2)cc1 (centres undefined)
inactive: HCT-15 colon 93.8% | HT29 colon 95.5% | SNB-75 CNS 78.7% | SNB-19 CNS 87.6% | U251 CNS 83.2% | PC-3 prostate 101% | SK-MEL-5 melanoma 85.3% | UACC-62 melanoma 81.2% | LOX IMVI melanoma 91.4% | SK-MEL-28 melanoma 97.1% | EKVX NSCLC 97.7% | SN12C renal 85.2% | UO-31 renal 81.2% | TK-10 renal 107% | ACHN renal 93.7% | CAKI-1 renal 102% | A498 renal 91.9% | CCRF-CEM leukemia 82.8% | MOLT-4 leukemia 76%

O=C(Nc1ccc(Cl)cc1)c1cc(-c2ccc(Cl)cc2)c2sc(=O)[nH]c2n1
inactive: SNB-75 CNS 10.5% | LOX IMVI melanoma 13.4% | SK-MEL-28 melanoma 25.2%
active: HCT-15 colon 7.94% | HT29 colon -24% | SNB-19 CNS 8% | PC-3 prostate -13.5% | SK-MEL-5 melanoma -19.6% | UACC-62 melanoma -14.7% | SK-MEL-2 melanoma -29.3% | EKVX NSCLC 9.13% | SN12C renal -9.7% | UO-31 renal -5.54% | TK-10 renal 0.672% | ACHN renal 0.731% | CAKI-1 renal 8.17% | A498 renal -43.8% | CCRF-CEM leukemia 5.46%

Cc1cc(-c2ccc(N=Nc3c(S(=O)(=O)O)cc4cc(S(=O)(=O)O)cc(O)c4c3O)c(C)c2)ccc1N=Nc1c(S(=O)(=O)O)cc2cc(S(=O)(=O)O)cc(O)c2c1O
inactive: HCT-15 colon 109% | HT29 colon 103% | SNB-75 CNS 82.4% | SNB-19 CNS 106% | U251 CNS 101% | PC-3 prostate 93.6% | SK-MEL-5 melanoma 101% | UACC-62 melanoma 114% | LOX IMVI melanoma 107% | SK-MEL-28 melanoma 110% | EKVX NSCLC 79.6% | SN12C renal 116% | UO-31 renal 73.9% | TK-10 renal 115% | ACHN renal 101% | CAKI-1 renal 78.1% | A498 renal 122% | CCRF-CEM leukemia 102% | MOLT-4 leukemia 127%
